# According to PubChem BioAssay:
# Activity calls are given as the source filed them.
# Tests used:
# [1] = test system: Human papillomavirus type 1a protein E7 (residues 44-93); assay: HPV1a E7 fragment binders on microarrays, primary screen, biochemical, small-molecule microarray, residues 44-93, 635 nm fluorescence (AID 1108); settings: small-molecule microarray binding, fluorescence 635 nm; higher = more signal;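 note: E7 fragment applied at 1 µg/mL in TBST for 1 h at 4 C; score combines spot fluorescence with its signal to noise ratio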
# [2] = modulators of HCV replicon luciferase signal, primary screen, HCV replication inhibitor project, Huh7 cells, luciferase reporter (AID 1109); settings: 48 h, higher = more signal;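 note: huh7 hepatoma cells harbouring a luciferase neomycin HCV replicon reporter; luciferase luminescence as measure of HCV replicon replication; test concentration not given here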
# [3] = target: Left-right determination factor 2 (Homo sapiens) (UniProt O00292); assay: LEFTY2 binders on small-molecule microarrays, primary screen, biochemical, small-molecule microarray, 635 nm fluorescence scan (AID 1110); settings: LEFTY2 binding, higher = more signal
# Left-right determination factor 2 (Homo sapiens), sequence (O00292 whole entry, looked up): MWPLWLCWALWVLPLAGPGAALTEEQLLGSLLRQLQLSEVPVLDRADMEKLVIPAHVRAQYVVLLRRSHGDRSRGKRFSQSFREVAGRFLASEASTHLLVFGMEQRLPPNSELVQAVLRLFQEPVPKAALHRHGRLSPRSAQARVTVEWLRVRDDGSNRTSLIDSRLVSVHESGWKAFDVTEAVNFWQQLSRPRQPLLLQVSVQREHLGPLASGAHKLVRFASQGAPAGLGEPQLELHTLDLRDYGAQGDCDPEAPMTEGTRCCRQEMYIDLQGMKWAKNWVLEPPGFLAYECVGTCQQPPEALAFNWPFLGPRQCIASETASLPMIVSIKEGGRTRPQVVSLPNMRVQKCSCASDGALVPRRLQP
# [4] = target: Calmodulin-1 (Homo sapiens) (UniProt P0DP23); assay: CALM1 binders on microarrays, EGTA buffer, profiling panel, biochemical, small-molecule microarray, Cy5-labelled CALM1 (AID 1111); settings: Cy5-CALM1 binding fluorescence, higher = more signal;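 note: labelled calmodulin applied in Tris saline Tween buffer holding calcium plus EGTA and DTT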
# [5] = target: Calmodulin-1 (Homo sapiens) (UniProt P0DP23); assay: calcium-bound CALM1 binders on microarrays, profiling panel, artefact control for SMM control-protein annotation, biochemical, small-molecule microarray, Cy5-labelled CALM1, plus calcium (AID 1112); settings: Cy5-CALM1 binding fluorescence, higher = more signal;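 note: score merges spot fluorescence with signal to noise from triplicate slides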
# [6] = small-molecule microarray binders of probe aWnt5a, primary screen, biochemical, biotinylated probe, 635/667 nm fluorescence (AID 1113); settings: higher = more signal;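 note: score merges 667 nm fluorescence intensity with signal-to-noise per printed feature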
# [7] = small-molecule microarray binders of probe aShh, primary screen, biochemical, biotinylated probe, 635/667 nm fluorescence (AID 1114); settings: higher = more signal;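 note: probe is biotin-labelled aShh protein from a stem cell growth factor screen; measures binding of labelled protein to compounds printed on the slide; score merges feature fluorescence at 667 nm with signal-to-noise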
# [8] = small-molecule microarray binders of probe aNog, primary screen, biochemical, biotinylated probe, 635/667 nm fluorescence (AID 1115); settings: higher = more signal;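 note: probe is biotinylated aNog protein used at 0.15 µg/mL for 1 h at 4 C; z-score combines 667 nm fluorescence of each spot with its signal to noise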
# [9] = target: Torsin-1A-interacting protein 1 (Homo sapiens) (UniProt Q5JTV8); assay: LAP1 binders from COS7 cell lysate, primary screen, small-molecule microarray, 635/667 nm fluorescence (AID 1116); settings: COS7-hLAP1 lysate binding, 635 nm fluorescence, higher = more signal
# Torsin-1A-interacting protein 1 (Homo sapiens), sequence (Q5JTV8 whole entry, looked up): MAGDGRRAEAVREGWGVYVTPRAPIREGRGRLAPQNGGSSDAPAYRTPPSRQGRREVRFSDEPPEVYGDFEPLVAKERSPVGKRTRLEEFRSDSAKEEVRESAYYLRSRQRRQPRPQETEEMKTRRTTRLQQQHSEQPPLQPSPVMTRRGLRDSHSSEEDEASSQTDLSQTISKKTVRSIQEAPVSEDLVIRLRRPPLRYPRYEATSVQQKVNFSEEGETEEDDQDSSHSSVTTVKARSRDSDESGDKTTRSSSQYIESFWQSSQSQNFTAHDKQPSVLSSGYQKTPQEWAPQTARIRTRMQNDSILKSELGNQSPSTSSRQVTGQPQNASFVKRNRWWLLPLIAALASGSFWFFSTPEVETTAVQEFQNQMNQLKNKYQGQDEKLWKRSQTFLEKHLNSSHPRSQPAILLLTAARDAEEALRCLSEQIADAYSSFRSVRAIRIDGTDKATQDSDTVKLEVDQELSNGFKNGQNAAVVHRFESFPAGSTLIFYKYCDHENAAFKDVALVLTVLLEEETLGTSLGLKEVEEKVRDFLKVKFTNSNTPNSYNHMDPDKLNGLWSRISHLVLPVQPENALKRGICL
# [10] = target: Alpha-bungarotoxin (Bungarus multicinctus) (UniProt P60615); assay: alpha-bungarotoxin binders on microarray, profiling panel, artefact control for SMM control protein annotation, biochemical, small-molecule microarray, Alexa647 label, 635/667 nm fluorescence (AID 1117); settings: alpha-BTX-A647 binding fluorescence, higher = more signal
# Alpha-bungarotoxin (Bungarus multicinctus), sequence (P60615 whole entry, looked up): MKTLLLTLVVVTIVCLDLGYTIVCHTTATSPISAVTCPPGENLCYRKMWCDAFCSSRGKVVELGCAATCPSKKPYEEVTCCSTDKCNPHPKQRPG
# [11] = target: Albumin (Bos taurus) (UniProt P02769); assay: bovine serum albumin binders on microarray, profiling panel, artefact control for SMM control protein annotation, biochemical, small-molecule microarray, Alexa647 label, 635/667 nm fluorescence (AID 1118); settings: BSA-A647 binding, fluorescence 635 nm, higher = more signal;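 note: score merges 667 nm emission intensity and signal-to-noise per printed compound spot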
# Albumin (Bos taurus), sequence (P02769 whole entry, looked up): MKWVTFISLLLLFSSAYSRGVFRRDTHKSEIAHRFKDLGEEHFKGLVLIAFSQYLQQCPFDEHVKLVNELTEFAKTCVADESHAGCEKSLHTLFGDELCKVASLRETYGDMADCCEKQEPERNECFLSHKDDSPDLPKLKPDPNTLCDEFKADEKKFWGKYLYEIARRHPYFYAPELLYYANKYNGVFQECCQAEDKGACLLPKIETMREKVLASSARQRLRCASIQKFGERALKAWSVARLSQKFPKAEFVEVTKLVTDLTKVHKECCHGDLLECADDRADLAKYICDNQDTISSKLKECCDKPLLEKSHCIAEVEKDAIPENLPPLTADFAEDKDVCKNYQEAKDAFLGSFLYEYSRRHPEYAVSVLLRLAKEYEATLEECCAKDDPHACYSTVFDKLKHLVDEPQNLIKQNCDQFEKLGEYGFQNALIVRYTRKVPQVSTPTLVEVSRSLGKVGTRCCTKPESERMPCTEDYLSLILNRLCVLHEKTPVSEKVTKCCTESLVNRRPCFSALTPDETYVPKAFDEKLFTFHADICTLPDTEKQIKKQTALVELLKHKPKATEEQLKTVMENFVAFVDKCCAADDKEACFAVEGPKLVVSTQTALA
# [12] = small-molecule microarray binders of probe aXIP, primary screen, biochemical, NeuroSMM set, 635/667 nm fluorescence (AID 1119); settings: higher = more signal, called active from +8 up or from −8 down;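 note: probe is the protein aXip251-270 applied at 1 µg/mL to compound-printed slides; binding of probe to printed compounds measured as 667 nm fluorescence plus signal to noise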
# [13] = small-molecule binders of probe aNOTCH3, primary screen, biochemical, small-molecule microarray, 635/667 nm fluorescence (AID 1120); settings: higher = more signal;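 note: probe is a biotin-tagged antibody raised against NOTCH3 rather than NOTCH3 protein; score merges spot fluorescence near 667 nm with spot signal to noise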
# [14] = small-molecule binders of probe aNOTCH2, primary screen, biochemical, small-molecule microarray, 635/667 nm fluorescence (AID 1121); settings: higher = more signal;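 note: score merges feature fluorescence read at 667 nm with its signal to noise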
# [15] = target: Carbonic anhydrase 2 (Homo sapiens) (UniProt P00918); assay: CAII small-molecule binders, profiling panel, biochemical, small-molecule microarray, Alexa647-labelled CAII (AID 1122); settings: CAII-A647 binding fluorescence, higher = more signal
# [16] = COS7 lysate on small-molecule microarray, probe aHis, 635 nm (AID 1123); settings: COS7 cell lysate, fluorescence, higher = more signal;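 note: z-score combines 667nm fluorescence intensity with signal-to-noise per printed compound spot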
# [17] = compound binding in COS7 lysate, probe aLAP1, primary screen, cell lysate, small-molecule microarray (AID 1124); settings: probe aLAP1, fluorescence, higher = more signal;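 note: lysate comes from COS7 cells expressing LAP1 and is applied at 0.3 µg/mL; score merges spot fluorescence near 667 nm with signal-to-noise over triplicate slides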
# [18] = test system: Sam68 (KHDRBS1); assay: Sam68 small-molecule binders, primary screen, biochemical, small-molecule microarray, 635 nm fluorescence (AID 1125); settings: small-molecule microarray binding, higher = more signal;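 note: score merges 667 nm channel intensity with signal to noise over triplicate slides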
# [19] = test system: Chordin-like protein 2 (CHRDL2); assay: CHRDL2 small-molecule binders, primary screen, biochemical, small-molecule microarray, 635 nm fluorescence (AID 1126); settings: small-molecule microarray binding, fluorescence 635 nm; higher = more signal;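 note: printed compound slides probed with Chrdl2 protein at 4 µg/mL for 1 h at 4 C; score merges 667 nm emission intensity with signal to noise over three replicate slides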
# [20] = target: Concanavalin-A (Canavalia ensiformis) (UniProt P02866); assay: ConA small-molecule binders, primary screen, artefact control for SMM control protein annotation, biochemical, small-molecule microarray, Alexa647 label, 635 nm (AID 1127); settings: ConA-A647 binding fluorescence, higher = more signal;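 note: z combines 667 nm emission intensity with signal-to-noise across three replicate slides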
# Concanavalin-A (Canavalia ensiformis), sequence (P02866 whole entry, looked up): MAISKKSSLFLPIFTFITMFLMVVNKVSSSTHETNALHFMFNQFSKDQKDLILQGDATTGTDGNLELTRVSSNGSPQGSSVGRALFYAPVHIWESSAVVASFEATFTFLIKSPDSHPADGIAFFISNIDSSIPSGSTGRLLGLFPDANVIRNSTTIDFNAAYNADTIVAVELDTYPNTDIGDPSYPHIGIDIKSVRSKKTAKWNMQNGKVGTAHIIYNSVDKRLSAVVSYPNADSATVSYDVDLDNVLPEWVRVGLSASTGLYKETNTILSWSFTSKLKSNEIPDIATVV
structure (smiles),measurement,setting,value
CO[C@H]1O[C@H](CO)[C@@H](OC(=O)Nc2ccc3c(c2)OCO3)[C@H](OC(=O)Nc2ccccc2-c2ccccc2)[C@H]1OC(=O)Nc1ccccc1-c1ccccc1,composite z-score,[1],1.08
same,z-score,[2],-3.79
same,composite z-score,[3],-0.0829
same,composite z-score,[4],1.54
same,composite z-score,[5],-0.243
same,composite z-score,[6],0.288
same,composite z-score,[7],-0.273
same,composite z-score,[8],0.747
same,composite z-score,[9],2.06
same,composite z-score,[10],0.557
same,composite z-score,[11],0.287
same,composite Z-score,[12],0.0432 (inactive)
same,composite z-score,[13],0.214
same,composite z-score,[14],0.084
same,composite z-score,[15],0.687
same,composite z-score,[16],2.27
same,composite z-score,[17],0.869
same,composite z-score,[18],1.29
same,composite z-score,[19],-0.162
same,composite z-score,[20],1.03
[N-]=[N+]=Nc1ccccc1[C@H]1OC(c2ccc(OCCCO)cc2)=N[C@@]1(Cc1ccccc1)C(=O)NCC(O)CO (stereo not given in full),composite z-score,[1],1.38
same,z-score,[2],-1.29
same,composite z-score,[3],-1.04
same,composite z-score,[4],1.04
same,composite z-score,[5],1
same,composite z-score,[6],0.119
same,composite z-score,[7],0.257
same,composite z-score,[8],0.0005
same,composite z-score,[9],1.5
same,composite z-score,[10],1.57
same,composite z-score,[11],0.793
same,composite Z-score,[12],0.0774 (inactive)
same,composite z-score,[13],0.0372
same,composite z-score,[14],-0.174
same,composite z-score,[15],0.444
same,composite z-score,[16],3.2
same,composite z-score,[17],-0.142
same,composite z-score,[18],0.495
same,composite z-score,[19],-0.832
same,composite z-score,[20],0.962
O=C(NC1CC1)[C@@H]1c2ccccc2C(=O)N(CC23CC4CC(CC(C4)C2)C3)[C@H]1c1ccc(CO)cc1,composite z-score,[1],1.36
same,z-score,[2],-1.22
same,composite z-score,[3],1.13
same,composite z-score,[4],0.609
same,composite z-score,[5],-0.657
same,composite z-score,[6],-0.096
same,composite z-score,[7],-0.138
same,composite z-score,[8],-0.541
same,composite z-score,[9],0.755
same,composite z-score,[10],0.428
same,composite z-score,[11],0.654
same,composite Z-score,[12],-0.0662 (inactive)
same,composite z-score,[13],0.183
same,composite z-score,[14],-0.0495
same,composite z-score,[15],0.388
same,composite z-score,[16],2.18
same,composite z-score,[17],0.99
same,composite z-score,[18],1.31
same,composite z-score,[19],1.16
same,composite z-score,[20],1.16
C=CCOC(=O)[C@@H]1[C@H]2C(=O)O[C@H](c3ccccc3)[C@H](c3ccccc3)N2[C@H](c2ccc(OCCOC(=O)[C@H]3C[C@H]4C(=O)N5CCC[C@H]5C(=O)N4[C@H]3c3cccc(OCCO)c3)cc2)[C@@]12C(=O)Nc1ccc(I)cc12,composite z-score,[1],0.195
same,z-score,[2],-0.898
same,composite z-score,[3],1.19
same,composite z-score,[4],-0.0165
same,composite z-score,[5],0.0231
same,composite z-score,[6],-0.0566
same,composite z-score,[7],0.138
same,composite z-score,[8],0.373
same,composite z-score,[9],1.09
same,composite z-score,[10],0.659
same,composite z-score,[11],-0.638
same,composite Z-score,[12],1.17 (inactive)
same,composite z-score,[13],-0.0328
same,composite z-score,[14],-0.0228
same,composite z-score,[15],0.219
same,composite z-score,[16],0.942
same,composite z-score,[17],0.448
same,composite z-score,[18],1.3
same,composite z-score,[19],1.02
same,composite z-score,[20],1.17
[N-]=[N+]=Nc1ccccc1[C@@H]1OC(c2ccc(OCCCO)cc2)=N[C@]1(Cc1ccccc1)C(=O)NCCN1CCOCC1,composite z-score,[1],1.5
same,z-score,[2],-2.41
same,composite z-score,[3],-0.429
same,composite z-score,[4],-0.0408
same,composite z-score,[5],0.741
same,composite z-score,[6],0.0044
same,composite z-score,[7],0.185
same,composite z-score,[8],0.996
same,composite z-score,[9],1.52
same,composite z-score,[10],1.23
same,composite z-score,[11],0.981
same,composite Z-score,[12],0.0561 (inactive)
same,composite z-score,[13],0.156
same,composite z-score,[14],-0.0482
same,composite z-score,[15],0.607
same,composite z-score,[16],2.86
same,composite z-score,[17],0.946
same,composite z-score,[18],0.96
same,composite z-score,[19],-0.377
same,composite z-score,[20],0.355
CC(C)C(=C=CC[C@H](O)c1ccccc1OCCO)C[C@H](O)c1cc(Cl)cc(Cl)c1O,composite z-score,[1],1.46
same,z-score,[2],-1.99
same,composite z-score,[3],0.0124
same,composite z-score,[4],0.195
same,composite z-score,[5],0.271
same,composite z-score,[6],-0.106
same,composite z-score,[7],0.0048
same,composite z-score,[8],0.158
same,composite z-score,[9],0.962
same,composite z-score,[10],0.919
same,composite z-score,[11],0.791
same,composite Z-score,[12],-0.275 (inactive)
same,composite z-score,[13],0.141
same,composite z-score,[14],-0.106
same,composite z-score,[15],0.664
same,composite z-score,[16],1.48
same,composite z-score,[17],0.114
same,composite z-score,[18],1.31
same,composite z-score,[19],-0.114
same,composite z-score,[20],1.14
COc1ccc(C(O)C2C=CC3C(=O)N(c4ccccc4)C(=O)C3N2Nc2ccc([N+](=O)[O-])cc2)c2ccccc12 (stereo not given),composite z-score,[1],1.45
same,z-score,[2],-0.749
same,composite z-score,[3],-0.0163
same,composite z-score,[4],1.86
same,composite z-score,[5],0.554
same,composite z-score,[6],0.062
same,composite z-score,[7],0.204
same,composite z-score,[8],1.61
same,composite z-score,[9],1.6
same,composite z-score,[10],2.54
same,composite z-score,[11],0.941
same,composite Z-score,[12],0.372 (inactive)
same,composite z-score,[13],0.155
same,composite z-score,[14],0.0702
same,composite z-score,[15],0.575
same,composite z-score,[16],2.5
same,composite z-score,[17],1.44
same,composite z-score,[18],1.3
same,composite z-score,[19],0.308
same,composite z-score,[20],1.22
O=C(NCc1ccc(F)cc1)[C@H]1C[C@H]2C(=O)N3CCC[C@H]3C(=O)N2[C@H]1c1ccc(O)cc1,composite z-score,[1],-0.512
same,z-score,[2],0.85
same,composite z-score,[3],0.124
same,composite z-score,[4],-0.178
same,composite z-score,[5],-0.386
same,composite z-score,[6],-0.176
same,composite z-score,[7],-0.366
same,composite z-score,[8],-0.344
same,composite z-score,[9],0.424
same,composite z-score,[10],-0.374
same,composite z-score,[11],-1.3
same,composite Z-score,[12],0.081 (inactive)
same,composite z-score,[13],-0.303
same,composite z-score,[14],-0.198
same,composite z-score,[15],-0.0109
same,composite z-score,[16],-0.136
same,composite z-score,[17],1.09
same,composite z-score,[18],-0.732
same,composite z-score,[19],0.857
same,composite z-score,[20],0.72
COc1ccc([Si](C)(C)[C@H]2[C@H](CC(=O)N3Cc4ccccc4C[C@H]3CO)O[C@@]3(C(=O)N(c4ccccc4)c4ccccc43)[C@@H]2C)cc1,composite z-score,[1],1.35
same,z-score,[2],-3.46
same,composite z-score,[3],0.949
same,composite z-score,[4],0.392
same,composite z-score,[5],-0.987
same,composite z-score,[6],0.127
same,composite z-score,[7],-0.0119
same,composite z-score,[8],-0.542
same,composite z-score,[9],1.7
same,composite z-score,[10],1.69
same,composite z-score,[11],0.622
same,composite Z-score,[12],0.319 (inactive)
same,composite z-score,[13],0.204
same,composite z-score,[14],-0.126
same,composite z-score,[15],0.306
same,composite z-score,[16],0.994
same,composite z-score,[17],0.374
same,composite z-score,[18],1.29
same,composite z-score,[19],1.22
same,composite z-score,[20],1.09
CCOC(=O)C[C@H]1[C@H](OC(=O)c2ccccc2-c2ccccc2)[C@@H](NC(=O)C2CCCCC2)c2cc(OCCCO)ccc2N1C(=O)c1ccc2ccccc2n1,composite z-score,[1],1.31
same,z-score,[2],-1.71
same,composite z-score,[3],0.358
same,composite z-score,[4],0.236
same,composite z-score,[5],-0.24
same,composite z-score,[6],-0.0087
same,composite z-score,[7],0.0611
same,composite z-score,[8],0.0707
same,composite z-score,[9],-0.0006
same,composite z-score,[10],0.026
same,composite z-score,[11],0.632
same,composite Z-score,[12],0.0805 (inactive)
same,composite z-score,[13],0.0553
same,composite z-score,[14],-0.037
same,composite z-score,[15],0.258
same,composite z-score,[16],0.249
same,composite z-score,[17],0.358
same,composite z-score,[18],1.07
same,composite z-score,[19],0.162
same,composite z-score,[20],-0.0181
